Shown is part of a subset that was picked to be rich in hits.
KDM5B inhibitor – Primary screen for KDM5B Histone Demethylases FDH-coupled qHTS. 2.6% of 220,000 active. AID 1347165, 2019. Potency, µM (series often up to 57.7 µM), most hits filed as inhibitors. KDM5B demethylase, FDH-coupled NADH fluorescence (FDH is formaldehyde dehydrogenase); active means well fitted inhibition curve with a large enough effect; further: 0% is about no effect; nearly all actives have a fitted effect of over 70% in size
Target sequence (Q9UGL1 whole entry, looked up): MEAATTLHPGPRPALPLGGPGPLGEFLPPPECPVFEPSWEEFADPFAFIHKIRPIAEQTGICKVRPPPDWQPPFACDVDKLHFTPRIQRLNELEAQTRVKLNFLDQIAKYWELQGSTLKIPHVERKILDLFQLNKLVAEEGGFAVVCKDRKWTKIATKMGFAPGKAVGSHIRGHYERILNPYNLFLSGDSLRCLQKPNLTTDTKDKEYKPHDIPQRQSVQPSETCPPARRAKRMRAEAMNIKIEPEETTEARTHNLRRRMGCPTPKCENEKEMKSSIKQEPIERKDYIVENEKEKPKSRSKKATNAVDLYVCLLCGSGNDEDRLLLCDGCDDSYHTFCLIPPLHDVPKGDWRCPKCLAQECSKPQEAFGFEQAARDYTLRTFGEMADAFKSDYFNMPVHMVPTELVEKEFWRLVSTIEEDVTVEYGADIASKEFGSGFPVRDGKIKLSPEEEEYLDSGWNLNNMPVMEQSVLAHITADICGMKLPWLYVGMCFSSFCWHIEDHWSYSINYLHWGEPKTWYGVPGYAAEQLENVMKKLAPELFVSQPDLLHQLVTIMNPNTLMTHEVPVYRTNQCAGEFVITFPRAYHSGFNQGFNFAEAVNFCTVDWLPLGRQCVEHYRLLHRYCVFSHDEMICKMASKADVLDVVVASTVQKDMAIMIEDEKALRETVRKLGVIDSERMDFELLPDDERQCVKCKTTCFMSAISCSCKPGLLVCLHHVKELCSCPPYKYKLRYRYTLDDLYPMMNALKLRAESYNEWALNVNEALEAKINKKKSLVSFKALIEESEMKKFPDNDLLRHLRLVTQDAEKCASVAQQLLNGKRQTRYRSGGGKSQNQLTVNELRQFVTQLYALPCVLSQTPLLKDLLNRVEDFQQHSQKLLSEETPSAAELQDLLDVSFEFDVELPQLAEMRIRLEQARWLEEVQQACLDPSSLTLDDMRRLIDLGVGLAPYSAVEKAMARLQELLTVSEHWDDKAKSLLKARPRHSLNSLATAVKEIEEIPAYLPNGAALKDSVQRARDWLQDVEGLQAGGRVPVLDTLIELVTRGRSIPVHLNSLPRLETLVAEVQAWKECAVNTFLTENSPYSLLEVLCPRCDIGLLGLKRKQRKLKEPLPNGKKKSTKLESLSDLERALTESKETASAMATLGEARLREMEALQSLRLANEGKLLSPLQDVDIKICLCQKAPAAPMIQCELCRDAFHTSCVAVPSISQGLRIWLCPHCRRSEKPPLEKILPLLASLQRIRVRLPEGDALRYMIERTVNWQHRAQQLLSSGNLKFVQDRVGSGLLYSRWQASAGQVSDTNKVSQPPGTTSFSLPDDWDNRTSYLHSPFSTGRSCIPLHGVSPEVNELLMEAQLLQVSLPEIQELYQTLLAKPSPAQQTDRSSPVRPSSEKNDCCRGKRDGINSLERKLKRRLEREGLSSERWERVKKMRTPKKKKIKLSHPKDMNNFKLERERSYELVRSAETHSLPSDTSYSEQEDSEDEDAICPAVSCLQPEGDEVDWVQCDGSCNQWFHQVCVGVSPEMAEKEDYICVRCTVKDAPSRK
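Measured: NADH fluorescence change, 30 min, RT. System: KDM5BΔAP 200 nM final, H3K4me3 peptide, α-KG, Fe(II), ascorbate, NAD⁺ plus FDH, pH 7.5 HEPES. Compounds: titrated, 10 min pre-incubation with enzyme.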
Active calls of the source: *; i = inactive; ! = not confirmed by another sample. Potency means the concentration at half of the fitted maximal effect.

SMILES	KDM5B inhibitor
CC(C)(C)c1coc([C@@H]2COCCN2Cc2cnc3ccccc3c2)n1	i
CCc1ccc(-c2csc(Nc3ccc(C(=O)O)c(O)c3)n2)cc1	i
CCCCn1nc(C(=O)Nc2cccc(OC)c2)c2ccccc2c1=O	i
Clc1ccccc1C1(c2ccnc(-c3ccccc3)n2)CCNCC1	i
CCOC(=O)C1=C(C)N=C2SC=C(CC(=O)N3CCCC3)N2C1c1cccc(C)c1 (stereo not given)	i
O=C(c1nc(-c2ccc(Cl)cc2)c2ccccn12)N1CCN(c2ncccn2)CC1	25µM*
N#CC1CCN(C(=O)C2CN(c3cccc(Cl)c3)C(=O)N2)CC1 (stereo not given)	i
O=C(c1ccc2c(c1)OCO2)N1CCC(N2CCNC2=O)CC1	i
O=C(NC[C@H]1O[C@H](Cc2cc(-c3ccc(F)cc3)on2)CC[C@@H]1O)NC1CCCCC1	i
O=C(NC1CC1)c1ccc2c(c1)N(Cc1ccccc1)C(=O)CS2=O (stereo not given)	i
Cc1ccc(C)c(C(=O)c2ccccc2C(=O)N(C)Cc2cccs2)c1	i
Cc1cc(CS(=O)(=O)Cc2ccccc2Cl)on1	i
CCOC(=O)Nc1ccc(NS(=O)(=O)c2ccc(C)cc2Cl)cc1	i
Cc1noc(C)c1S(=O)(=O)N1CCC(c2noc(-c3cccnc3)n2)C1 (stereo not given)	i
COc1cccc(-c2cc3c(=O)n(CC(O)c4cccc(C#N)c4)ccn3n2)c1 (stereo not given)	22µM*
OC[C@]12CCCN[C@@H]1CCN(Cc1cccc(-c3ccccn3)c1)C2	i
CCOc1ccc(-c2cc3c(=O)n(CCNC(=O)Cc4cccs4)ccn3n2)cc1	32µM*
CCCC(NC(=O)c1nn(C)c(=O)c2ccccc12)c1ccccc1 (stereo not given)	i
CC(Oc1ccccc1)C(=O)N1CCCN(c2cc(-c3ccc(Cl)cc3)[nH]n2)CC1 (stereo not given)	i
Cc1cc2cc(-c3c(C)noc3C)nc(N(C)C)c2o1	i
CC1(C(=O)NCc2cccc(F)c2)CCCCC(=O)N1 (stereo not given)	i
Cc1ccc(C(=O)NCC(C)C)cc1	i
CC(C)c1noc(-c2cccn3c(CNC(=O)Cc4ccccc4Cl)nnc23)n1	25µM*
O=C(Cc1ccc(F)cc1)N1CCN(c2nc3ncccc3o2)CC1	i
COCCOC1CN(C2CCN(C(=O)c3nn(C)c4ccccc34)CC2)C12CCCCC2 (stereo not given)	i
SMILES	KDM5B inhibitor
CCCc1ccc(CN2CCCC(O)(CN(C)C)C2)o1 (stereo not given)	i
COc1cccc(CNCc2cccs2)c1OCc1ccccc1	i
CSC1=N/C(=C\c2cccc(OC(C)=O)c2)C(=O)S1	i
Cc1cn2nc(C(=O)NCCc3ccccc3)cc2c(N2CCCC2)n1	i
COc1ccc(C(=O)NC2CCN(c3cc(-c4cccs4)[nH]n3)C2)c(C)c1 (stereo not given)	14µM*
CC(c1cccc(-c2cccc(C(=O)N(C)C)n2)c1)N1CCCC1 (stereo not given)	i
Cc1cccc(N2CCN(C(=O)c3noc(-c4ccc[nH]c4=O)n3)CC2)c1	28µM*
Cc1cc(NC(=O)Cn2ccn3nc(-c4ccccc4)c(CO)c3c2=O)no1	i
O=C(NCc1nnc2ccc(-c3ccccc3)nn12)c1cccc(Br)c1	22µM*
CCOc1cccc(-c2nnc3n2N=C(c2ccc4ccccc4c2)CS3)c1	i
O=S(=O)(Nc1cc(Cl)cc(Cl)c1)c1cccc(C(F)(F)F)c1	i
COc1cccc(CN2CCCCCCNC(=O)CC2c2ccccc2)c1 (stereo not given)	i
CCN1CC(Nc2ccc(-c3nc(CCCc4ccccc4)no3)cn2)CC1=O (stereo not given)	28µM*
O=C(Cc1cccc(F)c1)NC1CCN(c2cc(-c3ccc(Cl)cc3)[nH]n2)CC1	i
COc1ccccc1N1CCCc2ncc(C(=O)NCCc3c[nH]c4ccccc34)cc21	28µM*
COc1ncccc1-c1nc(-c2c(C)noc2C)cc2cc(C(C)C)oc12	32µM*
COc1cccc(C2C(C#N)=C(N)Oc3cc(C)n(CCCN4CCOCC4)c(=O)c32)c1 (stereo not given)	i
COc1cc(C(=O)OCc2ccc(Br)cc2)cc(OC)c1OC	i
CNC(=O)c1cnn2c1CN(C(=O)c1ccccc1)CC2	i
Cc1nc2c(c(=O)c3ccccc3n2C)c2nc3ccccc3n12	i
O=C(CCc1nc2ccccc2s1)NCC1CCCCC(=O)N1 (stereo not given)	i
CCC(=O)Nc1cc(C(=O)NCC(C)C)c2ccc(C)nc2c1	22µM*
CC(=O)c1ccc(NC(=O)C(C)OC(=O)c2nc(-c3ccccc3)oc2C)cc1 (stereo not given)	i
CC1(C)CC(OC(=O)CCCCC(=O)OC2CC(C)(C)NC(C)(C)C2)CC(C)(C)N1	i
COc1ccc(-c2nc3cnccn3c2NCCC(=O)N2CCCC(C)C2)cc1 (stereo not given)	28µM*
SMILES	KDM5B inhibitor
Cc1ccnc(NC(=O)C2CC(=O)N(Cc3ccccc3)C2)c1 (stereo not given)	i
O=C1CCC(c2ccccc2)=NN1c1ccc(Br)cc1	i
CC(=O)N1CC2(CCCN(CC3CC3)C2)Cc2ccccc21 (stereo not given)	i
O=C(c1cccs1)N1Cc2[nH]cnc2C[C@H]1c1nc(-c2ccc3ccccc3c2)no1	i
Cc1nn(Cc2cc(=O)oc3c(C)c(O)ccc23)c(=O)c(C#N)c1C	i
O=C(O)C(Sc1cnc2ccccc2n1)c1ccccc1 (stereo not given)	i
CCNCc1ccc(-c2ccccc2F)o1	i
Cc1cc(C)n(C(=O)c2cn(C)nc2S(=O)(=O)N2CCN(c3cccc(F)c3)CC2)n1	i
CC(C)c1ccc(CNC(=O)c2ccc(Cn3ccn4nc5c(c4c3=O)CCCC5)cc2)cc1	28µM*
O=C(/C=C/c1cccs1)Oc1ccccc1/C=C/C(=O)c1cc2ccccc2o1	i
Cc1cccc(OC[C@H]2C[C@@H](NC(=O)c3ccccc3)[C@H](O)[C@@H]2O)n1	35µM*
COc1cc(C2C(C#N)=C(N)Oc3n[nH]c(C)c32)ccc1OCc1c(F)cccc1Cl (stereo not given)	i
Cc1ccc(SCCn2cc(S(=O)(=O)N3CCCC3)ccc2=O)cc1	i
O=C(COc1ccc(F)c(Cl)c1)N[C@H]1C[C@@H]2OCC[C@H]12	i
Cn1nccc1C(=O)N1CC(COc2ccccc2)C2(C1)CN(c1ccccc1)C2 (stereo not given)	i
COc1cc(NC(=O)C2=CCN(Cc3ccccc3F)CC2)cc(OC)c1OC	i
CN(C)c1cccc(-c2nccc3c(=O)cc(N4CCOCC4)oc23)c1	35µM*
CC(C)Oc1ccc(CNC(=O)Cn2ncn3nc(-c4cccs4)cc3c2=O)cc1	i
O=C(O)CCCCCCNS(=O)(=O)Cc1ccccc1	i
Cc1cc(-c2nn(-c3ccccc3F)cc2CN2CCCC(O)C2)c(C)s1 (stereo not given)	i
O=C(Cc1cccs1)NCc1nnc2ccc(-c3ccccc3)nn12	i
COC(=O)C1=C(CS(=O)(=O)c2ccc(C)cc2C)NC(=O)NC1c1ccc(O)cc1 (stereo not given)	i
O=C(Nc1ccc2c(c1)CCC2)c1cc2n(n1)CC(c1ccc(Cl)cc1)OC2 (stereo not given)	32µM*
Cc1oc(C(O)c2ccccc2F)nc1C(=O)Nc1ccc(C(N)=O)cc1 (stereo not given)	i
O=c1c2c3c(nn2ccn1Cc1cc(F)cc(F)c1)CCCC3	i

Screens (PubChem BioAssay)
